# Data reported in the supplement of paper PMC10127200.
# Where a name gives a salt, the structure may show the parent alone.
# Legend:
# Test in all cases: Euclidean distance of Cell Painting phenotypic profile (signed KS, 77 features) to DMSO centroid (dimensionless distance); 5 or 10 uM (library dependent); higher = stronger phenotypic change vs DMSO (phenoactivity)
# Settings in all cases: 48 h
# 786-O = test system: 786-O
# Summary of the method: (§1)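 Five cancer lines, together with a healthy fibroblast line, received library compounds for 48 h at a library-dependent 10 or 5 uM and 0.1% DMSO final. Harmony then derived 77 features from confocal 20X images (9 fields/well) of the stained cells, scoring each as a signed Kolmogorov-Smirnov statistic against same-plate vehicle wells. After plate-position correction, correlation weighting and replicate averaging at the top dose, phenoactivity was taken as each profile's Euclidean distance to the median vehicle profile.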
# A549 = test system: A549
# Summary of the method: as §1
# DU145 = test system: DU145
# Summary of the method: as §1
# FB = test system: FB
# Summary of the method: as §1
# HEPG2 = test system: HEPG2
# Summary of the method: as §1
# OVCAR4 = test system: OVCAR4
# Summary of the method: as §1
Compound,Euclidean distance (786-O),Euclidean distance (A549),Euclidean distance (DU145),Euclidean distance (FB),Euclidean distance (HEPG2),Euclidean distance (OVCAR4)
CC[C@@H]1C(=O)N(C)c2cnc(Nc3ccc(C(=O)NC4CCN(C)CC4)cc3OC)nc2N1C1CCCC1,3.46,3.75,3.25,3.72,2.48,3.25
COC[C@H](NC(=O)c1cnc(C)s1)C(=O)N[C@@H](COC)C(=O)N[C@@H](Cc1ccccc1)C(=O)[C@@]1(C)CO1 [Oprozomib (ONX 0912)],5.53,4.48,5.47,4.12,4.53,4.85
C[C@@H](C(=O)Nc1ccc(Cl)cc1)C1CCC(c2ccnc3ccc(F)cc23)CC1 (some centres not stated),1.84,2.05,1.38,1.29,1.93,1.69
Oc1ccc(O)cc1 [Hydroquinone],1.49,1.06,1.21,1.36,1.04,1.09
CN(C)CCOC(C)(c1ccccc1)c1ccccn1 (configuration not stated) [Doxylamine Succinate],1.09,0.709,1.18,1.42,0.475,1.14
CO[C@@H]1[C@@H](O[C@@H]2O[C@H](C)[C@@H](O[C@H]3C[C@@](C)(O)[C@@H](O)[C@H](C)O3)[C@H](N(C)C)[C@H]2O)[C@@H](CC=O)C[C@@H](C)[C@@H](O[C@H]2CC[C@H](N(C)C)[C@@H](C)O2)/C=C/C=C/C[C@@H](C)OC(=O)C[C@H]1OC(C)=O [Acetylspiramycin (ASPM)],0.993,1.5,2.15,1.66,1.45,1.73
O=C(O[C@@H]1C[C@@H]2C[C@H]3C[C@H](C1)N2CC3=O)c1c[nH]c2ccccc12 [Dolasetron Mesylate],1.12,0.793,0.963,1.17,0.558,1.22
CC1=C(C(=O)O)N2C(=O)[C@@H](NC(=O)[C@H](N)C3=CCC=CC3)[C@H]2SC1 [Cefradine],0.837,0.567,0.805,1.14,0.578,0.907
Cc1nnc(C(C)C)n1C1C[C@H]2CC[C@@H](C1)N2CC[C@H](NC(=O)C1CCC(F)(F)CC1)c1ccccc1 (stereo in doubt) [Maraviroc],1.35,0.711,1.04,1.1,0.487,1.71
Cn1ncc(Cl)c1-c1cc(C(=O)N[C@H](CN)Cc2ccc(F)c(F)c2)oc1Cl,3.04,2.27,3.3,3.69,2.27,2.44
Nc1ccn([C@@H]2O[C@H](CO)[C@@H](O)[C@@H]2O)c(=O)n1 [Cytarabine hydrochloride],3.21,3.25,2.45,2.97,2.73,3.43
CCCCOC(=O)c1ccc(O)cc1 [Butylparaben],1.05,1.03,1.11,1.03,0.462,1.66
CSc1ccc(C(=O)/C=C/c2cc(C)c(OC(C)(C)C(=O)O)c(C)c2)cc1 [Elafibranor],1.24,1.28,0.801,1.43,0.747,0.978
CC[C@H]1OC(=O)[C@H](C)[C@@H](O[C@H]2C[C@@](C)(OC)[C@@H](O)[C@H](C)O2)[C@H](C)[C@@H](O[C@@H]2O[C@H](C)C[C@H](N(C)C)[C@H]2O)[C@](C)(O)C[C@@H](C)CN(C)[C@H](C)[C@@H](O)[C@]1(C)O [Azithromycin],0.885,0.638,1.38,1.53,2.1,1.08
CC[C@H](C)C[C@H](C)CCCCCCCCC(=O)N[C@H]1C[C@@H](O)[C@@H](NCCN)NC(=O)[C@@H]2[C@@H](O)CCN2C(=O)[C@H]([C@H](O)CCN)NC(=O)[C@H]([C@H](O)[C@@H](O)c2ccc(O)cc2)NC(=O)[C@@H]2C[C@@H](O)CN2C(=O)[C@H]([C@@H](C)O)NC1=O [Caspofungin Acetate],2.18,0.866,1.51,2.42,1.15,1.86
CCOC(=O)Nc1ccc(NCc2ccc(F)cc2)nc1N [Flupirtine maleate],1.54,3.24,1.53,1.25,0.854,1.37
O=C(Oc1ccccc1C(=O)O)c1ccccc1O [Sasapyrine],0.578,0.394,0.556,0.969,0.413,1.18
Cc1nc2n(c(=O)c1CCN1CCC(c3noc4cc(F)ccc34)CC1)CCCC2 [Risperidone],1.21,0.71,0.723,1.08,0.51,0.674
COC[C@H]1C[C@@H](c2nc(-c3ccc4c(c3)COc3cc5c(ccc6nc([C@@H]7CC[C@H](C)N7C(=O)[C@@H](NC(=O)OC)C(C)C)[nH]c65)cc3-4)c[nH]2)N(C(=O)[C@H](NC(=O)OC)c2ccccc2)C1 [Velpatasvir],1.14,1.43,1.28,2.05,1.32,1.1
COCCOC(=O)C1=C(C)NC(C)=C(C(=O)OC(C)C)C1c1cccc([N+](=O)[O-])c1 (configuration not stated) [Nimodipine],1.59,1.37,1.08,1.08,1.96,1.09
C[C@H](NC(=O)C(=O)Nc1ccccc1C(C)(C)C)C(=O)N[C@@H](CC(=O)O)C(=O)COc1c(F)c(F)cc(F)c1F [Emricasan],1.44,0.567,0.769,0.936,0.32,0.99
Cc1cc(C#N)cc(C)c1Oc1nc(Nc2ccc(C#N)cc2)nc(N)c1Br [Etravirine (TMC125)],1.93,2.85,1.7,0.981,2.06,1.73
CC1(C)O[C@@H]2C[C@H]3[C@@H]4C[C@H](F)C5=CC(=O)C=C[C@]5(C)[C@@]4(F)[C@@H](O)C[C@]3(C)[C@]2(C(=O)CO)O1 [Fluocinolone Acetonide],1.43,1.77,2,2.02,0.86,2.22
O=C(c1ccc(C(=O)N2CCC(N3CCCC3)CC2)c(Nc2ccccc2)c1)N1CCC(N2CCCC2)CC1,0.8,1.05,0.703,0.904,0.536,0.678

Compound,Euclidean distance (786-O),Euclidean distance (A549),Euclidean distance (DU145),Euclidean distance (FB),Euclidean distance (HEPG2),Euclidean distance (OVCAR4)
CCCCc1oc2ccccc2c1C(=O)c1cc(I)c(OCCN(CC)CC)c(I)c1 [Amiodarone HCl],1.56,1.84,2.02,1.95,2.01,2.4
C=CC(=O)N1C[C@H](Nc2ncnc3[nH]ccc23)CC[C@@H]1C,1.27,0.386,1.09,0.936,0.582,0.786
O=C(Cn1cnnn1)N[C@@H]1C(=O)N2C(C(=O)O)=C(CSc3nncs3)CS[C@H]12 [Ceftezole],1.01,0.658,0.963,1.09,0.476,0.782
COCCc1ccc(OCC(O)CNC(C)C)cc1 (configuration not stated) [Metoprolol Tartrate],0.573,0.762,0.69,0.67,0.507,0.885
O=C(O)c1cccnc1Nc1cccc(C(F)(F)F)c1 [Niflumic acid],0.923,1.01,1.02,1.24,1.19,1.26
C[C@H](Nc1ccc(C#N)n(C)c1=O)c1cc2cc(Cl)ccc2[nH]c1=O [Olutasidenib (FT-2102)],1.42,0.866,0.784,1.36,0.641,1.06
CC(C)(CO)[C@@H](O)C(=O)NCCC(=O)O [D-Pantothenic acid],1.36,0.696,0.734,1.08,0.485,1.11
Clc1ccc(CCC(Cn2ccnc2)Sc2c(Cl)cccc2Cl)cc1 (configuration not stated) [Butoconazole],1.21,0.956,1.06,1.04,1.4,1.31
Cn1cc(Nc2nccc(N3C[C@H]4CC[C@@H](C3)N4C(=O)[C@@H]3CC3(F)F)n2)cn1,1.66,1.31,0.715,2.16,0.594,3.68
Cc1ccccc1C(C(=O)NC1CCCCC1)N(C(=O)Cn1ccnc1C)c1cccc(F)c1 (configuration not stated),1.02,1.06,1.01,1.52,0.839,1.59
Cc1ccc(C)c(OCCCC(C)(C)C(=O)O)c1 [Gemfibrozil],1.23,0.801,1.51,1.06,1.97,1.02
Nc1nc2c(ncn2COC(CO)CO)c(=O)[nH]1 [Ganciclovir],1.56,0.816,0.888,1.25,0.883,3.37
O=C1c2c(O)cc(O)cc2OC(c2ccc(O)c(O)c2)C1O (configuration not stated) [Taxifolin (Dihydroquercetin)],1.12,0.542,1.09,1.25,0.834,0.517
CC(C)(C)NCC(O)c1ccc(O)c(CO)c1 (configuration not stated) [Salbutamol],1.03,0.738,1.09,0.676,0.894,0.709
CCC(C)(C)C(=O)O[C@H]1C[C@@H](C)C=C2C=C[C@H](C)[C@H](CC[C@@H]3C[C@@H](O)CC(=O)O3)[C@H]21 [Simvastatin],1.35,0.686,1.1,1.4,1.9,1.18
CCN(CC)CCNC(=O)c1c(C)[nH]c(/C=C2\C(=O)Nc3ccc(-c4csc(-c5ccccc5)n4)cc32)c1C [Amcasertib (BBI503)],5.91,5.2,7.77,5.61,2.05,2.89
CCCCC(C)(O)C/C=C/[C@H]1[C@H](O)CC(=O)[C@@H]1CCCCCCC(=O)OC (mixture of isomers) [Misoprostol],1.2,0.849,1.06,1.07,0.553,1.08
CC(C)Cc1ccc(C(C)C(=O)O)cc1 (configuration not stated) [Ibuprofen Lysine],1.27,0.944,1.68,0.93,1.17,1.07
COCCCN1CCC(NC(=O)c2cc(Cl)c(N)c3c2OCC3)CC1 [Prucalopride Succinate],0.846,1.22,1.04,1.4,0.733,1.47
CC(C)Cc1ccc([C@@H](C)C(=O)NS(C)(=O)=O)cc1 [Reparixin (Repertaxin)],1.16,0.942,0.933,1.09,1.25,1.04
N[C@@H](Cc1c[nH]c2ccc(O)cc12)C(=O)O [5-hydroxytryptophan (5-HTP)],1.11,0.965,0.903,0.927,0.404,0.744
O=c1[nH]c(=O)n([C@H]2C[C@H](O)[C@@H](CO)O2)cc1/C=C/Br [Brivudine],1.21,0.849,0.765,1.07,0.725,0.962
Cc1cc(O)c2c(c1)C(=O)c1cc(O)cc(O)c1C2=O [Emodin],1.3,1.13,1.01,1,1.85,0.712
